# Compound activity: PubChem BioAssay, Broad Institute
# PRC2 inh: blocks human EZH2/PRC2 H3K27 methylation; inhibition, % at 12.5 µM; 57,000 compounds, 0.35% hits; Q15910; AID 651548; DELFIA TRF, 1 h;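 active = mean inhibition of replicates at least 50% and every single replicate also reaching 50%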;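 note: dimethyl H3K27 on biotinylated H3 21-44 peptide detected by antibody; plate controls were median neutral control wells for no effect and median positive control wells for full effect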
# Target sequence (Q15910 whole entry, looked up): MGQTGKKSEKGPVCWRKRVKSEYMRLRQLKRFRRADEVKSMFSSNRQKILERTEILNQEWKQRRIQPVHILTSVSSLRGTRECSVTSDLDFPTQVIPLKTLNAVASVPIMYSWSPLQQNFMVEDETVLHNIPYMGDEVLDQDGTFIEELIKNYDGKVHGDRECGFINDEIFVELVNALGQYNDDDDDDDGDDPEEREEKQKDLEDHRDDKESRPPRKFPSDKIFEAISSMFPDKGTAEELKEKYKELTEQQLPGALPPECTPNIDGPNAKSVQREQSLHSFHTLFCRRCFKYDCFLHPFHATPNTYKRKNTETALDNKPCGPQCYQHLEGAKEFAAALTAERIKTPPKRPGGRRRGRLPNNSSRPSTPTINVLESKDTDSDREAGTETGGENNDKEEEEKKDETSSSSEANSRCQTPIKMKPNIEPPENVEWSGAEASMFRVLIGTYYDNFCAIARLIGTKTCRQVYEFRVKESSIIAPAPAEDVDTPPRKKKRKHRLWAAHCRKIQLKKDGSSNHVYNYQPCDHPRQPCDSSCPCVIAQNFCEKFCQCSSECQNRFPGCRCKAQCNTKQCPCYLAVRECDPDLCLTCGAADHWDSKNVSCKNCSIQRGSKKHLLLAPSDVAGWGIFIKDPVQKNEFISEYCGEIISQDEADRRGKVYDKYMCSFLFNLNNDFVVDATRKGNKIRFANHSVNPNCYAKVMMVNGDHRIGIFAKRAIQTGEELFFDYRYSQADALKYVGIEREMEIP
# * = called active by the depositor. The full list was thinned out, with hits kept by preference.
SMILES,PRC2 inh
COc1cc(NC(=O)COc2ccc(C(C)C)cc2)ccc1-c1cc2ccccc2oc1=O,2
COc1ccc2c(=O)cc(-c3ccccc3OC)oc2c1,-4
COc1ccc(C2Oc3c(OC)cc(/C=C/COC4OC(CO)C(O)C(O)C4O)cc3C2CO)cc1OC (stereo not drawn),-7
Cc1cc(Oc2ccccc2)nc(SCCOc2ccccc2)n1,52*
CC(C)c1onc(-c2c(Cl)cccc2Cl)c1COc1ccc(/C=C/c2cccc(C(=O)O)c2)c(Cl)c1,73*
COc1ccc(/C=C/C(=O)O[C@H]2[C@H](OC3C4O[C@]4(CO)[C@H]4C(O[C@@H]5O[C@H](CO)[C@@H](O)[C@H](O)[C@H]5O)OC=C[C@@H]34)O[C@@H](C)[C@H](O)[C@H]2O)cc1 (stereo partly drawn),8
COC(=O)C(CC#Cc1ccc2c(c1)[C@]1(C(=O)N2)[C@H](c2ccccc2OCCO)N2[C@H](c3ccccc3)[C@H](c3ccccc3)OC(=O)[C@H]2[C@@H]1C(=O)O)C(=O)OC,69*
CCc1cc2c3c(c(=O)oc2cc1OCc1cc(C(=O)O)oc1C)CCCC3,12
CCn1ccc(CNC(=O)Nc2ccc(Cl)cc2Cl)n1,5
CCOC(=O)c1c(NC(=O)CSc2nc3ccccc3c(=O)[nH]2)sc2c1CCCC2,76*
C/C=C/[C@H](CC(=O)N(CCO)Cc1ccccc1)[Si](C)(C)c1ccc(OC)cc1,58*
COC(=O)[C@]1(C)CCC[C@@]2(C)[C@H]1CC=C(C)[C@@H]2CCc1ccoc1,6
COc1c(OC)c(O)c2c(=O)c(O)c(-c3ccccc3)oc2c1OC,-30
COC(=O)c1c(-c2ccccc2)csc1NC(=O)c1cc2cccc(OC)c2oc1=O,-5
O=S(=O)(NCCCCCCc1ccccc1)c1cccc2c(Cl)cccc12,55*
O=C1CCCc2c1n(CCN(Cc1ccccc1)Cc1ccccc1)c1ccc(Cl)cc21,-6
O=C(CC1(O)C(=O)N(Cc2ccc(Cl)cc2)c2ccc(Cl)cc21)c1ccccn1 (stereo not drawn),-8
CS(=O)(=O)N(CC(=O)Nc1ccccc1C(=O)N1CCOCC1)c1cc(C(F)(F)F)ccc1Cl,17
COc1ccc([Si](C)(C)[C@@H]2[C@@H](CCn3cc([C@H](O)c4ccccc4)nn3)O[C@]3(C(=O)N(c4ccccc4)c4ccccc43)[C@H]2C)cc1,11
CC(=O)c1ccc(O[C@@H]2O[C@H](CO)[C@@H](O)[C@H](O)[C@H]2O)c(/C=C/C(C)(C)O)c1,5
COc1cc(Cl)c(C)cc1NC(=O)CC1Sc2ccccc2NC1=O (stereo not drawn),14
COc1ccc(S(=O)(=O)n2cc(-c3ccc(F)cc3)c(N)n2)c(OC)c1,4
COc1ccc(C#Cc2ccc3c(c2)[C@]2(C(=O)N3)[C@H](c3ccccc3OCCO)N3[C@H](c4ccccc4)[C@H](c4ccccc4)OC(=O)[C@H]3[C@@H]2C(=O)O)cc1,59*
CC(=O)c1c(O)cc(O[C@@H]2O[C@H](CO)[C@@H](O)[C@H](O)[C@H]2O)cc1O,94*
CC(C)=CCN[C@H](CO)c1ccccc1,2
SMILES,PRC2 inh
NC(=O)C(Cc1ccccc1)NS(=O)(=O)c1ccc2oc3ccccc3c2c1 (stereo not drawn),9
CC12CC(c3ccoc3)OC(=O)C1CCC1(C)C2C2OC(=O)C1(O)C1OC21 (stereo not drawn),10
Oc1ccc(CCCCC(CCc2ccc(O)cc2)O[C@@H]2OC[C@@H](O)[C@H](O)[C@H]2O)cc1 (stereo partly drawn),11
O=C(CCCCCC(=O)N/N=C/C1=CCCCC1)NO,4
C[C@H]1CN([C@@H](C)CO)S(=O)(=O)c2ccc(Br)cc2O[C@H]1CN(C)Cc1ccccc1,-5
CCCCCCCNS(=O)(=O)c1cccc2c(Cl)cccc12,41
COc1ccccc1N(CC(=O)N1CCN(C)CC1)S(C)(=O)=O,3
Cc1c(NC(=O)CN(c2cc(Cl)c(Cl)cc2Cl)S(C)(=O)=O)cccc1[N+](=O)[O-],-12
N#Cc1ccc(/C=N/NC(=O)c2ccc(C(=O)NO)cc2)cc1,-9
C[C@@H]1O[C@@H](O[C@@H]2[C@@H](O)[C@H](Oc3cc(O)c4c(c3)OC(c3ccc(O)cc3)CC4=O)O[C@H](COC3OCC(O)C(O)C3O)[C@H]2O)[C@H](O)[C@H](O)[C@H]1O (stereo partly drawn),-14
Cc1ncsc1CCSc1nc2ccccc2c(=O)n1-c1ccccc1,13
Cc1ccc(-c2ccc3c(c2)O[C@H](CN(C)Cc2ccc(C(=O)O)cc2)[C@@H](C)CN([C@@H](C)CO)S3(=O)=O)cc1,44
COC(=O)c1cn(CC(=O)N2CCN(C)CC2)nn1,8
Cc1cc(=O)oc2c(O)c(O)ccc12,-3
COC(=O)c1ccccc1NC(=O)c1ccc(NC(=O)COc2ccccc2)cc1,10
